40 compounds from PubChem BioAssay (NCI) can be followed below.

Structures are written as SMILES. This is part of a sample that, as a whole, favours compounds with a hit. Of some 79,000 tested, about 15% had one in any assay. Values without a mark were called inactive. Calls of active or inactive are those of the source. Rule as the data show it: active = growth inhibition above about 70%; inactive = the rest.

The nature of the first experiment: NCI Yeast Anticancer Drug Screen. Data for the mlh1 rad18 strain (AID 175). The following applies: S. cerevisiae mlh1 rad18 strain growth inhibition; at 50.0 µM (retest, dose inferred, filed as 5.0); stronger effect = higher value. The essentials:
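A repair-deficient yeast strain is exposed to test compound, and growth is scored relative to vehicle-treated controls.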
As to `CCOC(=O)CNC(=O)C1C2c3ccccc3C(c3ccccc32)C1C(=O)O` (stereo not given), the growth inhibition was 32%.
Same read-out and setting: the value for `O=[N+]([O-])c1ccc(NP(=S)(Nc2ccc([N+](=O)[O-])cc2)c2ccccc2)cc1` was 77% (active).
As to `O=P(c1ccccc1)(c1ccccc1)c1ccccc1.[Cl][Sn]([c]1ccccc1)([c]1ccccc1)[c]1ccccc1`, the growth inhibition was 99% (active).
Consider `CC(C)(C)OOC(=O)/C=C\C(=O)OOC(C)(C)C`, for which the growth inhibition is 0%.
Same read-out and setting: the value for `Cc1cc2c(cc1O)C(C)(C)CCC2(C)C` was 62%; that for `N#CC(C#N)=Cc1ccc(Cl)o1` was 29%.
`COc1c(Br)cc(/C=C/[N+](=O)[O-])cc1Br`: the growth inhibition is 98% (active).
For the compound `[O]=[Sb]([OH])([OH])[c]1ccc(NC2OC(CO)C(O)C(O)C2O)cc1` (stereo not given), the growth inhibition is -3%.
Same read-out and setting: the value for `NC(=S)C1=C(N)Oc2c(c(=O)oc3ccccc23)C1c1ccc(Br)cc1` (stereo not given) was 91% (active); that for `COS(=O)(=O)c1ccccc1` was -1%.
As to `O=[N+]([O-])c1cc[n+]([O-])c2ccccc12`, the growth inhibition is 99% (active).
Still for that read-out and setting: the value for `O=C(c1ccccc1)c1c(CC(O)c2cccnc2)n(C(=O)c2ccccc2)c2ccccc12` (stereo not given) was 94% (active); that for `Nc1nc2ncnc(N)c2nc1-c1ccc(N(CCCl)CCCl)cc1` was 35%.
The same measure, in the same setting: then `O=C1c2ccccc2CCC1Br` (stereo not given), with 99% (active).
On the same count and under the same terms, the value for `CC1CCCC[N-]1.CC1CCCC[N-]1.N#C[S-].N#C[S-].[Cd]` (stereo not given) was 39%.
Regarding `CCOP(=O)(OCC)/C(C#N)=C/c1ccc(Br)cc1`, the growth inhibition is 97% (active).
Same read-out and setting: the value for `CN(CCCl)Cc1ccc(OCc2ccccc2)c(OCc2ccccc2)c1` was 99% (active).
Same read-out and setting: then `O=C(O)c1cccc2cccc(C(=O)O)c12.[Hg]`, with 99% (active); and `S=c1[nH]c2ccccc2s1.[Pb]`, with -8%.
On the same count and under the same terms, the value for `COc1ccc([As](O[As](c2ccc(OC)cc2)c2ccc(OC)cc2)c2ccc(OC)cc2)cc1` was 99% (active).
Consider `CC1=C/C(=C2/N=C(N(C)C)SS2)C(C)=N1`, for which the growth inhibition was 71% (active).
On the same count and under the same terms, then `CN1C2CCC1c1c([nH]c3ccccc13)C2` (stereo not given), with -12%; and `C[CH2][Sn]([Br])([CH2]C)[c]1ccccc1CN(C)C`, with 79% (active); and `O=C(CCl)Nc1ccc(Cl)cc1`, with 45%.
Take `ClC1CCCCC1[Se](Cl)(Cl)C1CCCCC1Cl` (stereo not given): the growth inhibition is 99% (active).
Take `Cc1cc(C(C)(C)c2ccc(O)c(C)c2)ccc1O`: the growth inhibition is 99% (active).
Still for that read-out and setting: the value for `O=[N+]([O-])O.[In]` was 55%; that for `[pH]1p2[pH]p3p1p3[pH]2.c1cc[c]([Ge]([c]2ccccc2)[c]2ccccc2)cc1.c1cc[c]([Ge]([c]2ccccc2)[c]2ccccc2)cc1.c1cc[c]([Ge]([c]2ccccc2)[c]2ccccc2)cc1` was 71% (active).
Regarding `C1=CC2CCC[N-]C2N1.C1=CC2CCC[N-]C2N1.[I][Pt+2][I]` (stereo not given), the growth inhibition is 99% (active).
On to `O=[N+]([O-])/C=C/c1cccc(F)c1`, for which the growth inhibition is 99% (active).
On the same count and under the same terms, the value for `O=[N+]([O-])c1ccc(CS(=O)(=O)C(Cl)(Cl)Cl)o1` was 99% (active); that for `CC(=O)[O][Hg][c]1ccc(N)[c]([Hg][O]C(C)=O)c1` was 99% (active).
The same measure, in the same setting: the value for `CNP(=O)(Oc1cc(Cl)c(Cl)cc1Cl)N1CCN(c2ccccc2)CC1` (stereo not given) was 91% (active); that for `Cc1ccc2c(c1)N(CCN(CCCl)CCCl)c1c(ccc3ccccc13)S2` was 84% (active).
Still for that read-out and setting: the value for `CC1(C(=O)O)CCCC2(C)c3cc(O)ccc3CCC12` (stereo not given) was 89% (active); that for `C#CC(O)(CC)CC` was 9%.
As to `CC1CC[N-]C(C)C1.CN(C)C=O.[Cl][Pt][Cl]` (stereo not given), the growth inhibition is 99% (active).
Still for that read-out and setting: then `CN1CCN(c2ccc3nc(-c4ccc5nc(-c6ccc(N(C)CCCl)cc6)[nH]c5c4)[nH]c3c2)CC1`, with 99% (active); and `CC(=O)NNc1ccccc1`, with 84% (active).
The same measure, in the same setting: then `CC(C)[S-].CC(C)[S-].[Pt+2].c1ccc([PH+](c2ccccc2)c2ccccc2)cc1.c1ccc([PH+](c2ccccc2)c2ccccc2)cc1`, with 97% (active).

The experiment is the same for the next values; noted with them: S. cerevisiae mlh1 rad18 strain growth inhibition; at 50.0 µM; stronger effect = higher value.
As to `CCOC(=O)CNC(=O)C1C2c3ccccc3C(c3ccccc32)C1C(=O)O` (stereo not given), the growth inhibition was 98.5% (active).
Still for that read-out and setting: then `O=[N+]([O-])c1ccc(NP(=S)(Nc2ccc([N+](=O)[O-])cc2)c2ccccc2)cc1`, with 94.3% (active).
As for `O=P(c1ccccc1)(c1ccccc1)c1ccccc1.[Cl][Sn]([c]1ccccc1)([c]1ccccc1)[c]1ccccc1`, the growth inhibition is 99.5% (active).
The same measure, in the same setting: the value for `CC(C)(C)OOC(=O)/C=C\C(=O)OOC(C)(C)C` was -12.7%; that for `Cc1cc2c(cc1O)C(C)(C)CCC2(C)C` was 97.3% (active).
The same measure, in the same setting: the value for `N#CC(C#N)=Cc1ccc(Cl)o1` was 82.8% (active); that for `COc1c(Br)cc(/C=C/[N+](=O)[O-])cc1Br` was 82.8% (active).
Same read-out and setting: then `[O]=[Sb]([OH])([OH])[c]1ccc(NC2OC(CO)C(O)C(O)C2O)cc1` (stereo not given), with -10.4%.
Regarding `NC(=S)C1=C(N)Oc2c(c(=O)oc3ccccc23)C1c1ccc(Br)cc1` (stereo not given), the growth inhibition is 62.5%.
Same read-out and setting: the value for `COS(=O)(=O)c1ccccc1` was 10.3%; that for `O=[N+]([O-])c1cc[n+]([O-])c2ccccc12` was 98% (active).
Same read-out and setting: then `O=C(c1ccccc1)c1c(CC(O)c2cccnc2)n(C(=O)c2ccccc2)c2ccccc12` (stereo not given), with 91% (active); and `Nc1nc2ncnc(N)c2nc1-c1ccc(N(CCCl)CCCl)cc1`, with 68.8%; and `O=C1c2ccccc2CCC1Br` (stereo not given), with 99% (active).
Same read-out and setting: then `CC1CCCC[N-]1.CC1CCCC[N-]1.N#C[S-].N#C[S-].[Cd]` (stereo not given), with 73% (active).
In the case of `CCOP(=O)(OCC)/C(C#N)=C/c1ccc(Br)cc1`, the growth inhibition was 92% (active).
Still for that read-out and setting: then `CN(CCCl)Cc1ccc(OCc2ccccc2)c(OCc2ccccc2)c1`, with 99.6% (active); and `O=C(O)c1cccc2cccc(C(=O)O)c12.[Hg]`, with 99.6% (active); and `S=c1[nH]c2ccccc2s1.[Pb]`, with 90.9% (active).
On the same count and under the same terms, then `COc1ccc([As](O[As](c2ccc(OC)cc2)c2ccc(OC)cc2)c2ccc(OC)cc2)cc1`, with 99.5% (active); and `CC1=C/C(=C2/N=C(N(C)C)SS2)C(C)=N1`, with 16.7%.
On the same count and under the same terms, the value for `CN1C2CCC1c1c([nH]c3ccccc13)C2` (stereo not given) was 12.4%; that for `C[CH2][Sn]([Br])([CH2]C)[c]1ccccc1CN(C)C` was 86.7% (active).
Regarding `O=C(CCl)Nc1ccc(Cl)cc1`, the growth inhibition was 61.2%.
On the same count and under the same terms, then `ClC1CCCCC1[Se](Cl)(Cl)C1CCCCC1Cl` (stereo not given), with 98.8% (active); and `Cc1cc(C(C)(C)c2ccc(O)c(C)c2)ccc1O`, with 99.3% (active).
Same read-out and setting: then `O=[N+]([O-])O.[In]`, with 65.3%; and `[pH]1p2[pH]p3p1p3[pH]2.c1cc[c]([Ge]([c]2ccccc2)[c]2ccccc2)cc1.c1cc[c]([Ge]([c]2ccccc2)[c]2ccccc2)cc1.c1cc[c]([Ge]([c]2ccccc2)[c]2ccccc2)cc1`, with 18.4%; and `C1=CC2CCC[N-]C2N1.C1=CC2CCC[N-]C2N1.[I][Pt+2][I]` (stereo not given), with 98.8% (active).
Still for that read-out and setting: the value for `O=[N+]([O-])/C=C/c1cccc(F)c1` was 99.4% (active); that for `O=[N+]([O-])c1ccc(CS(=O)(=O)C(Cl)(Cl)Cl)o1` was 98.8% (active); that for `CC(=O)[O][Hg][c]1ccc(N)[c]([Hg][O]C(C)=O)c1` was 99.1% (active).
Consider `CNP(=O)(Oc1cc(Cl)c(Cl)cc1Cl)N1CCN(c2ccccc2)CC1` (stereo not given), for which the growth inhibition is 97.4% (active).
For the compound `Cc1ccc2c(c1)N(CCN(CCCl)CCCl)c1c(ccc3ccccc13)S2`, the growth inhibition is 91.9% (active).
Consider `CC1(C(=O)O)CCCC2(C)c3cc(O)ccc3CCC12` (stereo not given), for which the growth inhibition is 42.5%.
Same read-out and setting: the value for `C#CC(O)(CC)CC` was 73.5% (active).
For `CC1CC[N-]C(C)C1.CN(C)C=O.[Cl][Pt][Cl]` (stereo not given), the growth inhibition is 89.8% (active).
The same measure, in the same setting: then `CN1CCN(c2ccc3nc(-c4ccc5nc(-c6ccc(N(C)CCCl)cc6)[nH]c5c4)[nH]c3c2)CC1`, with 98.4% (active); and `CC(=O)NNc1ccccc1`, with 90.7% (active).
Still for that read-out and setting: the value for `CC(C)[S-].CC(C)[S-].[Pt+2].c1ccc([PH+](c2ccccc2)c2ccccc2)cc1.c1ccc([PH+](c2ccccc2)c2ccccc2)cc1` was 95.7% (active).
